# In all, about 69,000 compounds went through this assay and about 8,600 (12%) showed an effect of 50% or more. The sample as a whole holds a higher share of strong results than the screen did.
# Test system: Plasmodium berghei
# Experiment: Screen against P. berghei liver stage (PbLuc), transformed with Luciferase, at 10uM
# Assay type: functional, HepG2
# Settings: tested at 10 uM
row,SMILES,INHIBITION [%]
1,Cn1cncc1-c1nnc([C@H]2CCN(Cc3ccc(F)c(F)c3)C2)o1,11.4
2,CCOc1cc(CN(C)CCC#N)ccc1OC(F)F,64.1
3,c1cc2ccc(N3CCN(Cc4ccc5c(c4)OCO5)CC3)nc2[nH]1,44.7
4,Cc1ccc(C(=O)N(CC2CCCO2)c2ccncc2)o1 (stereo unspecified),24.1
5,Cc1nc(CCNCc2c(C)nn(C)c2N2CCOCC2)cs1,-1
6,CCc1nc(C2CCCN2Cc2cnc(C)cn2)no1 (stereo unspecified),-4.94
7,CCOc1ccc(Cl)c(C(=O)N2CCN(c3cnccn3)CC2)n1,52.7
8,O=C(C1CCC1)N1CCCC(c2ccnc(Nc3cnccn3)n2)C1 (stereo unspecified),-14.1
9,COc1ccc(N2CCC(N3CCOC(C(F)(F)F)C3)CC2)cc1 (stereo unspecified),-25.2
10,CC(C)(NS(C)(=O)=O)c1nc(-c2cccc(Cl)c2)no1,-4.83
11,CCCN(Cc1cccc(OCCO)c1)Cc1ccccc1OC,25
12,CCN(Cc1ccoc1)C(=O)c1ccc(C)c(S(N)(=O)=O)c1,-2.97
13,CC(C)C(=O)N1CCCC1C(=O)Nc1cc(C(F)(F)F)ccc1F (stereo unspecified),20.6
14,Cc1n[nH]c(C2CN(CC(=O)NCc3sccc3C)CCO2)n1 (stereo unspecified),-7.36
15,CCN(CC)S(=O)(=O)N1CCC(c2c(C(N)=O)sc3ccccc23)C1 (stereo unspecified),27.6
16,CCC(=O)Nc1ccc(F)cc1OC,27.6
17,COc1cccc(CC2(C(=O)O)CCN(c3nccs3)CC2)c1,22.3
18,COCc1cc(N2CCOC(c3ccc(F)cc3)C2)ncn1 (stereo unspecified),38.3
19,N#Cc1ccc(N2CCC3(CC2)COCCN3Cc2cccnc2)cc1,-6.46
20,CC(=O)NCC(=O)N1Cc2nccn2CC(CN(C)C(C)C)C1 (stereo unspecified),5.44
21,COc1cccc2c1ccn2CCC(=O)N1CCC(C(=O)O)CC1,25.1
22,Cc1cc(NCc2cccnc2)n2nc(C)cc2n1,-10.4

row,SMILES,INHIBITION [%]
1,Cc1noc([C@@]23CCO[C@@H]2CCN(Cc2scnc2C)C3)n1,18.6
2,CCS(=O)(=O)NCCCNC1CSCCc2ccccc21 (stereo unspecified),60.9
3,O=C(c1ccc(F)c(Cl)c1)N1C[C@H]2CC[C@@H](C1)N(Cc1ccccc1)C2,68.5
4,O=C(O)[C@@H]1CN(C(=O)c2ccc(F)c(F)c2)C[C@H]1c1cccc(F)c1,65.7
5,CC(C)c1ncc(-c2cc(C3CCC3)nc(N)c2C#N)cn1,62.6
6,CC1CCN(CCCNC(=O)C2CCCCC2)CC1,-32.3
7,Cc1noc(C)c1-c1cncc(C2CCCN2Cc2cn(C)cn2)n1 (stereo unspecified),26.8
8,O=C(CSc1nnc[nH]1)NCc1cccs1,-95.7
9,COCC1CN(C(=O)[C@H]2CCCO2)Cc2nnn(CC3CC3)c21 (stereo partly specified),-4.99
10,CO[C@H]1CO[C@@]2(CCCN(C(=O)N3CCCC3)C2)C1,45.7
11,CC(C)OCCCNC(=O)CC1(Cn2cnnn2)CCCCC1,-22.2
12,Cc1nnc(N2CCCC3(CN(Cc4cnn(C)c4)CCO3)C2)o1 (stereo unspecified),41.2
13,O=C(NCc1cccs1)[C@@H]1CC[C@@H]2[C@@H](CCN2c2ncccn2)O1,3.25
14,CCN1CC(COC(C)(C)C)Oc2ccncc2S1(=O)=O (stereo unspecified),13.1
15,Cc1ccc(C(C(=O)O)N2CCCN(Cc3ccccn3)CC2)c(F)c1 (stereo unspecified),-1.49
16,CN(CCc1ccccn1)C(=O)c1cn(CCN2CCNCC2)nn1,-60.7
17,O=C1NCCCc2[nH]c(C3CCN(C(=O)C4CC4)CC3)nc21,10.4
18,CCN(C)c1ccc(CNS(=O)(=O)CC2CCCO2)cc1F (stereo unspecified),24.4
19,CCN1CCC(c2nc3ccc(NC(C)C)cn3n2)CC1,26.4
20,OC(CN(Cc1ccccc1)Cc1ccccn1)c1cccs1 (stereo unspecified),55.9
21,CC(Cn1cccn1)NC(=O)Nc1ccccn1 (stereo unspecified),-4.16
22,CC(NC(=O)Nc1nccs1)C(=O)NC1CCCC1 (stereo unspecified),40.2

row,SMILES,INHIBITION [%]
1,Cc1ccc(C)c(CN2C[C@@H]3CC[C@H]2CN(C(=O)c2cccnc2)C3)c1,-70.7
2,CNC(=O)[C@H]1C[C@H]2CN(Cc3ccc(C)cc3)C[C@@H]1O2,9.65
3,CCOCCCNc1cc(C)nn2cnnc12,25.3
4,OC(CN1CCC(c2ccn[nH]2)CC1)c1cccc(C(F)(F)F)c1 (stereo unspecified),-33.9
5,CCCc1nc(N(C)CCN2CCCCCC2)c2cnn(C)c2n1,53
6,COc1ccc2c(c1)CCN(CCC(=O)NC1CCCCC1)CC2,6.8
7,CC(C)CS(=O)(=O)CC(=O)NC(C)(C)c1cccc(F)c1,52.2
8,Cc1ccc(C(=O)N2CCC(Oc3ccccc3)CC2)c(=O)[nH]1,29.4
9,CCN(CC)C(=O)CN1CCC2(C=Cc3cc(Cl)c(C)cc3O2)CC1,78.9
10,Cc1cc(OCC(=O)N2CCCC(c3nccs3)C2)no1 (stereo unspecified),-19.6
11,NCCO[C@H]1C[C@@H](O)C12CCN(Cc1c(F)cccc1F)CC2,52.2
12,COCCNc1nnc(-c2cnc(C)cn2)s1,-54.1
13,CC1COCCN1C(=O)COc1cccc(Oc2ccccn2)c1 (stereo unspecified),-20.6
14,NC(=O)c1cnn2c(C3CCN(CCO)CC3)ccnc12,14.55
15,Cc1ccc(-c2nc(CN3CCOC(CN(C)C)C3)co2)cc1 (stereo unspecified),58.5
16,CCc1nn(C)c(Cl)c1CN1CCC2(C1)CN(C)C(=O)O2 (stereo unspecified),-73.7
17,CCc1cc(NC(C)(C)C)nc(N2CCOCC2)n1,-3.12
18,CS(=O)(=O)CCC(=O)NC1(c2cccc(Br)c2)CC1,5.14
19,COc1ccc(C(=O)NCCN2CCC(c3cccs3)CC2)cc1OC,17.1
20,c1cnc(-c2nc(CN3CCCC(N4CCCC4)C3)cs2)nc1 (stereo unspecified),-16.817
21,CC(=O)c1ccc(CN2CCCC23CCN(c2ccccn2)CC3)cc1,49.9
22,NC(=O)c1cc(C2CCCN(CCc3ccccn3)C2)n[nH]1 (stereo unspecified),28.7

row,SMILES,INHIBITION [%]
1,CCC1=N[C@@]2(CC[C@@H]3CN(Cc4cccc(Cl)c4)C[C@@H]32)C(=O)N1C,30.3
2,Cc1cccc(CN2CC[C@H]3O[C@H](C(=O)Nc4cnccn4)CC[C@H]32)n1,34.3
3,Cc1ccccc1C(=O)N1CCOC2(CNCCOC2)C1 (stereo unspecified),55.1
4,Cn1nnc2c(sc3nc(N4CCOCC4)c4c(c32)CCC4)c1=O,13.8
5,Cc1cc(C)n(-c2ccc(CNCc3cccc(C#N)c3)cn2)n1,-12.63
6,O=C(NCc1ccccn1)Nc1cc(C(F)(F)F)c[nH]c1=O,57.2
7,Cc1ccc(N2CCC3(CCN(C(=O)c4ccsc4)C3)CC2)nn1,36.4
8,Cc1nn(C)c(C)c1C1CCCN1Cc1cccc(OCC(N)=O)c1 (stereo unspecified),72.9
9,CCn1cc(CN2CCN(Cc3cc(C)cc(C)c3)C(=O)C2)cc1C#N,-17.8
10,COc1ccc(OCCc2cc(C3CNCCO3)nn2C)cc1 (stereo unspecified),-5.8
11,CC(=O)N1CCC(Cc2cnc(-c3c(C)n[nH]c3C)cn2)CC1,1.5
12,CCc1noc(C)c1C(=O)N1CCCC1c1c(C)nn(C)c1C (stereo unspecified),31.8
13,CC(C)N1CCc2c(CNC(=O)c3nccn3C)cncc2C1,24
14,CCc1nccn1C1CCCN(C(=O)c2ccc(N(C)C)nn2)C1 (stereo unspecified),45.65
15,CCCN1CCC(NC(=O)c2ccnc(SCC)c2)CC1,49.7
16,CN(CCNC(=O)Nc1nccs1)Cc1ccc(F)cc1,2.7
17,CCN1CC2(CC1=O)CN(C(=O)c1cccs1)CCN(C(=O)N(C)C)C2 (stereo unspecified),71
18,O=C1CO[C@H]2CCN(C(=O)c3ccc4c(c3)CCCC4)CC[C@@H]2N1,16.675
19,CCC(CC)C(=O)c1c[nH]c(C(=O)N2CCN(c3ccccc3)CC2)c1,-26.8
20,CCc1nc(CN(C)CC(=O)NC(C)C)cs1,14.8
21,O=C(NC1CCC1)[C@@H]1CC[C@@H]2[C@@H](CCN2CCc2ccccc2)O1,42.1
22,CN1C[C@@H](N)C[C@H]1C(=O)N1CCC(CCCc2ccccc2)CC1,55.9

row,SMILES,INHIBITION [%]
1,CCc1ncc2c(n1)CN(Cc1ncc(C(C)(C)C)o1)CC2,20
2,COCCS(=O)(=O)N(Cc1cscn1)c1ccccc1,22.8
3,CC(C)NC(=O)[C@H]1C[C@@H]2[C@@H](C1)OCCN2Cc1ccco1,7.24
4,O=C(c1ccc(NCc2cccc(F)c2)cc1)N1CCC(CO)CC1,-92.5
5,Fc1cccc(OC2CCN(Cc3ncc[nH]3)CC2)c1,40
6,CNC(=O)c1ccc(OC)c(NCc2noc(-c3cccs3)n2)c1,10
7,CCCC(=O)NCCc1cc(N2CCN(C(C)=O)CC2)nc(C2CC2)n1,46
8,CCc1cc(C(=O)N2CCCC2c2nc(C)c(F)c(O)n2)on1 (stereo unspecified),53
9,CN(C)CCCNC(=O)c1cnc(Cc2ccc(F)cc2)s1,73.1
10,CO[C@@H]1CC[C@H]2[C@H]1OCCN2Cc1ccc(F)c(F)c1,-8.28
11,CSc1[nH]nc(NC(=O)c2ccncc2)c1C#N,48.8
12,O=C(CCc1nc(-c2ccccn2)no1)N1CCCC1c1ccsc1 (stereo unspecified),7.08
13,Cc1cc(F)ccc1-c1cc(NCCO)nc2[nH]ccc12,-13.1
14,CC(C)CNC(=O)c1c(-n2cnnn2)sc2c1CCCC2,68.1
15,CC(C)Cn1nnnc1SC(C(=O)NCc1cccnc1)C(C)C (stereo unspecified),16.9
16,Cc1nc(CCNC(=O)NC2CCCN(c3ncccn3)C2)cs1 (stereo unspecified),8.03
17,CC(C)(C)c1cnc(CN2CCC(NC(=O)NC3CCCCC3)CC2)o1,60.8
18,CC(C)NC(=O)c1nc(Cn2c(C(F)F)nc3ccccc32)no1,62.4

# — ChEMBL document CHEMBL4513216, “Probing the Open Global Health Chemical Diversity Library for Multistage-Active Starting Points for Next-Generation Antimalarials” (ACS Infect Dis, 2020)
